The values that follow come from PubChem BioAssay AID488847 (NMMLSC, 2010).

About 1,900 (0.58%) of roughly 330,000 compounds were called active. This is one part of a sample in which actives are shown more often than they occur. A number with no mark means an inactive call.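 Rule for the calls: active = inhibition of aptamer binding above 40%, roughly 3 SD of noise, on plates passing a quality check; inactive = the rest.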

This test deals with Beta-adrenergic receptor kinase 1 (Homo sapiens) (UniProt P25098). As to the kind of experiment: compounds blocking aptamer binding on GRK2 – biochemical, human GRK2, bead flow cytometry, HTS, primary screen (AID 488847).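 Note: median bead fluorescence of bound FAM aptamer so fluorescent compounds give negative values.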 As to conditions: FAM-aptamer displacement from GRK2, at 10 µM, stronger effect = higher value. In general terms: A flow cytometer gives signals particle by particle.
Sequence of Beta-adrenergic receptor kinase 1 (Homo sapiens) (P25098 whole entry, looked up): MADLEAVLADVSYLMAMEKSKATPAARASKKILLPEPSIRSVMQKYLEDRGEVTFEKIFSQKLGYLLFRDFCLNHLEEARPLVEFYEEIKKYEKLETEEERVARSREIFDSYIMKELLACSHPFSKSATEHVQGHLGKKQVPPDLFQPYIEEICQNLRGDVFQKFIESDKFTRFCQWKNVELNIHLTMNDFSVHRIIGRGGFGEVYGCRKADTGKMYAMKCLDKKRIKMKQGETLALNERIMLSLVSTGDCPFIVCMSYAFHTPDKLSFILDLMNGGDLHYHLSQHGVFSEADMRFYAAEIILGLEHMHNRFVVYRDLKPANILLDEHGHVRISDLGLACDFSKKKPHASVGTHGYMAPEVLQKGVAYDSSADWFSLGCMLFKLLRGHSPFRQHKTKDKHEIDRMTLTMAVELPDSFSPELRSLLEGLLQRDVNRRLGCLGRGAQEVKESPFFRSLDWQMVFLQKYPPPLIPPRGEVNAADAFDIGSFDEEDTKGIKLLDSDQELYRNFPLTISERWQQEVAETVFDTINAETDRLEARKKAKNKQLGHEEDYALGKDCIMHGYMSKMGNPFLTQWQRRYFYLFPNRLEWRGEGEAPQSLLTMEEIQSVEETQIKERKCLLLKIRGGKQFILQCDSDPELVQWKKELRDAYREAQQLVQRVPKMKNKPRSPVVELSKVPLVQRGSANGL
Regarding `O=C(NC1CCCC1)C(c1ccc(N2CCOCC2)cc1)N(C(=O)c1ccco1)c1ccccc1F` (stereo not drawn), the inhibition of aptamer binding was 1%. The same measure for `O=C(CN1CCN(S(=O)(=O)c2ccc(Cl)s2)CC1)NCc1ccc(Cl)cc1`: 2%. The figure for `COc1ccc(CNc2nc(NCc3ccc(OC)cc3)c3ncn(C4CCCC4)c3n2)cc1` is 0%; for `CCn1cnc2scc(-c3ccc(C)c(C)c3)c2c1=O` it is 0%.

Consider `CN(CCC#N)c1ncnc2scc(-c3ccccc3)c12`, for which the inhibition of aptamer binding is 3%.

On to `CC1c2nc3ccccc3n2C(CC(=O)NCCCN2CCOCC2)C(=O)N1Cc1ccccc1` (stereo not drawn), for which the inhibition of aptamer binding was 0%. For `COc1cc(OC)c(C2=NOC(C(=O)Nc3c(C)n(C)n(-c4ccccc4)c3=O)C2)cc1Cl` (stereo not drawn), the inhibition of aptamer binding is 1%. Consider `O=C(NCc1ccccc1)[C@H]1C[C@@H]1[C@H](NP(=O)(c1ccccc1)c1ccccc1)c1ccccc1`, for which the inhibition of aptamer binding was 0%. With `COc1ccc(C2c3ccc(O)cc3Oc3ncn(CCCO)c(=N)c32)cc1OC` (stereo not drawn), the inhibition of aptamer binding was 0%.

`COc1ccc(Cn2c(=S)[nH]c3cc(C(=O)N4CCCCC4)ccc3c2=O)cc1`: the inhibition of aptamer binding was 2%. The figure for `COc1ccccc1OCCNC(=O)c1cc([N+](=O)[O-])cc([N+](=O)[O-])c1` is 0%; for `O=C(COc1ccccc1)NCCc1nc2ccccc2[nH]1` it is 59% (active). Consider `CCOCCCNC(=O)c1ccc(CS(=O)(=O)c2cccc(C(F)(F)F)c2)o1`, for which the inhibition of aptamer binding is 48% (active). Turning to `O=C(N/N=C/C=C/c1ccco1)c1cccs1`, the inhibition of aptamer binding was 7%. For `CC(=O)N1CCN(CC(=O)Nc2ccc(C)c(F)c2)CC1`, the inhibition of aptamer binding is 1%. Take `COc1ccc(Nc2ncnc3sc(C)cc23)cc1`: the inhibition of aptamer binding is 0%. `C=C(C)C(=O)Nc1cccc(C2=NOC3(C2)C[C@H](C(N)=O)N(C(=O)C(c2ccccc2)c2ccccc2)C3)c1` (stereo partly drawn): the inhibition of aptamer binding was 91% (active). Turning to `COc1ccc2oc(C(=O)N(CC(C)C)C3CCS(=O)(=O)C3)c(C)c2c1` (stereo not drawn), the inhibition of aptamer binding is 0%. On to `C=CC[C@@H](CC(=O)N[C@@H](CO)Cc1ccccc1)C(=O)N[C@H](COC(=O)[C@H](CC=C)CC(=O)OC(C)(C)C)Cc1ccccc1`, for which the inhibition of aptamer binding is 3%. Regarding `CN(C(=O)c1cccc([N+](=O)[O-])c1)c1ccccc1C(=O)NCc1ccccc1`, the inhibition of aptamer binding is 1%.

For the compound `CC(=O)Nc1cccc(C(=O)OCC(=O)c2ccc3c(c2)OCO3)c1`, the inhibition of aptamer binding is 0%. Turning to `CCn1nc(C)c(NC(=O)/C=C/c2ccc(OC)c(COc3ccc(Br)cc3)c2)c1C`, the inhibition of aptamer binding was 1%. Regarding `Cc1cccc(Cn2c(N3CCN(c4ccccc4)CC3)nc3c2c(=O)n(C)c(=O)n3C)c1`, the inhibition of aptamer binding was 0%. The same measure for `Cc1ccc(-c2cc(=O)[nH]c(NCc3ccccc3)n2)cc1`: 2%; for `COc1ccc(S(=O)(=O)N2CN(CCc3ccc(OC)c(OC)c3)c3nc4ccccc4nc32)cc1`: 3%. For `CN1CCN(c2nc3c(c(=O)[nH]c(=O)n3C)n2Cc2cccc3ccccc23)CC1`, the inhibition of aptamer binding was 0%.

Regarding `CCOC(=O)CN(C(=O)CN1CCOCC1)c1ccc(Br)cc1`, the inhibition of aptamer binding is 0%. Take `O=C(NC1CC1)C1=C[C@H](c2coc3ccccc3c2=O)C[C@H](OCCCCO)O1`: the inhibition of aptamer binding was 2%. On to `CCOc1ccc(-n2c(SCC(=O)Nc3ccc(OC)cc3)nc3sc4c(c3c2=O)CCN(C)C4)cc1`, for which the inhibition of aptamer binding was 0%.

Consider `c1ccc(Cc2cc[n+](Cc3ccccc3)cc2)cc1`, for which the inhibition of aptamer binding was 0%.

On to `Cc1ccc(Sc2cc(C(=O)c3ccccc3C(=O)O)ccc2[N+](=O)[O-])cc1`, for which the inhibition of aptamer binding is 0%. The same measure for `Cc1ccccc1CN1CCN(CC(=O)NCc2ccccn2)C1=O`: 51% (active); for `Cc1nn2cc(-c3ccc(Cl)cc3)cnc2c1Br`: 4%; for `COc1ccc(C2CC(c3ccc([N+](=O)[O-])cc3)=NN2C(C)=O)cc1` (stereo not drawn): 0%.

On to `O=C(CNC(c1ccccc1)c1ccccc1)Nc1ccc(F)cc1`, for which the inhibition of aptamer binding is 1%. Take `Cc1ccc(S(=O)(=O)NCCSC(C)(C)C)cc1`: the inhibition of aptamer binding was 1%. Regarding `CC(C)CC(=O)Nc1ccc(Cc2ccncc2)cc1`, the inhibition of aptamer binding was 0%.

In the case of `CCNS(=O)(=O)c1ccc(CCC(=O)N2CCN(c3cc(Cl)ccc3C)CC2)cc1`, the inhibition of aptamer binding was 0%.

In the case of `Cc1ccc(C)c(NC(=O)C2CC(=O)N(C(C)C)C2)c1` (stereo not drawn), the inhibition of aptamer binding is 2%. With `COc1nc(NC2CCCCC2)nc(N2CCCCCC2)n1`, the inhibition of aptamer binding was 1%. For the compound `NC(=O)CC(NC(=O)Cc1cccc2ccccc12)c1ccc(NCc2cc(F)ccc2F)c([N+](=O)[O-])c1` (stereo not drawn), the inhibition of aptamer binding is 1%. Turning to `CCC(=O)c1ccc(OCC(=O)OCC(=O)N2CCc3ccccc3C2)cc1`, the inhibition of aptamer binding was 3%. In the case of `C=CCOc1ccc(/C=C/C(=O)OC(C)C(=O)Nc2ccc(NC(C)=O)cc2)cc1` (stereo not drawn), the inhibition of aptamer binding is 1%. For `O=C(c1cccc(S(=O)(=O)N2CCCC2)c1)N(Cc1ccco1)C1CCS(=O)(=O)C1` (stereo not drawn), the inhibition of aptamer binding was 4%. `COc1cccc(/C=C(/CC(=O)Nc2ccc(N3CCOCC3)cc2)c2nc3ccccc3s2)c1`: the inhibition of aptamer binding was 0%. For `CCC(C)(C(=O)NC1CCCCC1)N(C)C(=O)c1ccc2c(c1)OCO2` (stereo not drawn), the inhibition of aptamer binding is 47% (active). The same measure for `CCCNc1c(N)c(=O)c1=O`: 6%; for `COCCn1c(N)c(NCc2ccccc2)c(=O)[nH]c1=O`: 47% (active). The same measure for `CN(CC(=O)Nc1ccc(C(N)=O)cc1)S(=O)(=O)c1ccc2c(c1)OCCO2`: 0%; for `CN(C)CC(C)(C)CNC(=O)c1cc(Br)cc(Br)c1O`: 6%. Regarding `Cc1cccc(Nc2ccccc2C(=O)NCc2ccco2)c1C`, the inhibition of aptamer binding was 0%. As for `CCOC(=O)C(C)n1cnc2scc(-c3ccc(C)c(C)c3)c2c1=O` (stereo not drawn), the inhibition of aptamer binding is 64% (active).

For `O=C(O)C1CCN(C(=O)OCc2ccccc2)CC1`, the inhibition of aptamer binding was 0%. For the compound `Cn1c(=O)c2c(nc(N3CCOCC3)n2CCNC2=NCCC2)n(C)c1=O`, the inhibition of aptamer binding was 83% (active).

For the compound `CCOC(=O)c1cccc(NC(=O)c2ccc(F)cc2F)c1`, the inhibition of aptamer binding is 3%. Consider `COc1cc(NS(=O)(=O)c2ccc3ccccc3c2)c2ncccc2c1`, for which the inhibition of aptamer binding is 0%.

In the case of `O=C1CCCCC1Sc1ccc(Cl)cc1[N+](=O)[O-]` (stereo not drawn), the inhibition of aptamer binding is 1%. As for `CONC(=O)c1cc(OCC(F)(F)F)ccc1OCC(F)(F)F`, the inhibition of aptamer binding was 0%. The same measure for `O=c1c([N+](=O)[O-])cccn1Cc1ccc(F)cc1Cl`: 0%; for `O=C(COC(=O)c1ccccc1)Nc1cccc(S(=O)(=O)N2CCOCC2)c1`: 1%; for `CN=C(Nc1cccc(S(=O)(=O)N2CCOCC2)c1)c1ccccc1`: 79% (active).

Turning to `CC(C)c1ccc(/C=C2\NC(=O)NC2=O)cc1`, the inhibition of aptamer binding was 0%. Consider `C[C@@H](O)c1nc2ccccc2n1N`, for which the inhibition of aptamer binding was 0%.

Take `Cc1cc2cc(CNC(=O)c3ccc(S(=O)(=O)N4CCOCC4)cc3)ccc2[nH]1`: the inhibition of aptamer binding is 3%. `COc1ccc(Nc2nc(-c3cccnc3)nc3ccccc23)cn1`: the inhibition of aptamer binding was 60% (active). With `O=[N+]([O-])c1cc(Cl)cc(/C=N/NC(=S)Nc2cc(S(=O)(=O)N3CCOCC3)ccc2Cl)c1O`, the inhibition of aptamer binding is 98% (active).

As for `Cn1c(=O)[nH]c(=O)c2c1nc(N1CCN(C(c3ccccc3)c3ccccc3)CC1)n2CCO`, the inhibition of aptamer binding was 43% (active). For `CC(Oc1ccc(F)cc1)C(=O)N1CCN(c2ncccn2)CC1` (stereo not drawn), the inhibition of aptamer binding is 6%. Consider `CC1O[C@H](OC2C(COC3OC(CO)C(O)[C@H](O)C3O)OC(OC3CC[C@]4(C)C(CC[C@@]5(C)[C@@H]4C=C[C@]46OC[C@@]7(CCC(C)(C)C[C@H]74)C(O)C[C@@]56C)C3(C)C)C(O)C2O)C(O)C(O)C1O` (stereo partly drawn), for which the inhibition of aptamer binding was 0%.

As to `COc1cccc(OC)c1C(=O)Nc1ccc2c(c1)n(C)c(=O)n2C`, the inhibition of aptamer binding is 1%. The figure for `CC1CCCCC1NC(=O)c1cc(=O)[nH]c2ccccc12` (stereo not drawn) is 0%; for `NC(=O)c1ccsc1NC(=O)COC(=O)Cc1n[nH]c(=O)c2ccccc12` it is 2%; for `CSc1nc2ccccc2c(=O)n1Cc1ccc(F)cc1` it is 76% (active).

As for `O=C(Oc1ccc2c(c1)CCC2)N1CCOCC1`, the inhibition of aptamer binding is 0%. For `C/C(=N\OCC(=O)O)c1ccc(Cl)cc1`, the inhibition of aptamer binding is 58% (active). The same measure for `COc1ccc(C2=NN(C(=O)CSc3nc(=O)n4ccc(C)cc4n3)C(c3ccc(C)cc3)C2)cc1` (stereo not drawn): 2%. The same measure for `C=CC[C@@H](CC(=O)N[C@@H](CO)Cc1ccccc1)C(=O)NCCOC(=O)[C@@H](CC=C)CC(=O)OC(C)(C)C`: 94% (active); for `CCC(C)(C(=O)Nc1ccccc1C)N(C(=O)CNC(C)=O)c1ccc(C)cc1` (stereo not drawn): 1%.

For `CCN1CCN(CC(=O)Nc2sc3c(c2C#N)CCC3)CC1`, the inhibition of aptamer binding was 0%. The same measure for `O=C(N/N=C/c1cccc(Br)c1)c1ccc(N2CCCC2=O)cc1`: 0%; for `COc1cc2c(-c3ccc4c(c3)OCO4)c(-c3ccsc3)oc(=O)c2cc1OC`: 0%; for `Cc1ccc(S(=O)(=O)N2CCCC(C(=O)N3CCN(C)CC3)C2)cc1` (stereo not drawn): 4%. The figure for `Cc1ccc(NN=Nc2nc3c([nH]2)c(=O)n(C)c(=O)n3C)cc1` is 0%; for `Cc1nc(Nc2ccc(S(=O)(=O)N3CCCC3)cc2)c2nnn(Cc3ccccc3)c2n1` it is 0%. The figure for `Nc1ccc2nc3c(=O)[nH]c(=S)[nH]c3nc2c1` is 70% (active); for `COCCn1c(N)c(N(Cc2ccccc2)C(=O)C2CCCCC2)c(=O)[nH]c1=O` it is 0%; for `O=C(CSCc1ccc([N+](=O)[O-])cc1)NCCSCc1ccccc1` it is 0%. For the compound `O=C(c1cnn(-c2ccc(Cl)cc2)c1)c1ccccc1O`, the inhibition of aptamer binding was 47% (active). For the compound `CC1=NCCN1S(=O)(=O)c1ccc(Br)c(C)c1`, the inhibition of aptamer binding is 8%. As for `CC(=O)c1ccc(OCC(O)CN2CCN(S(=O)(=O)c3cccc(Br)c3)CC2)cc1` (stereo not drawn), the inhibition of aptamer binding was 88% (active). Consider `O=c1ccc2c(-c3ccccc3S(=O)(=O)O)c3ccc(O)c(O)c3oc-2c1O`, for which the inhibition of aptamer binding is 75% (active). On to `CCOC(=O)c1cc(-c2nnc(-c3cc(OC)c(OC)c(OC)c3)o2)c(C)nc1C`, for which the inhibition of aptamer binding was 1%. For `Cc1ccc(-c2cc(C(=O)NC3CCN(Cc4ccccc4)CC3)c3ccccc3n2)cc1`, the inhibition of aptamer binding was 0%.
